The values that follow come from PubChem BioAssay (NCI).

About 83,000 compounds went through this panel and 20% of them were active in at least one assay; those are over-represented in the sample as a whole.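 Values shown are percent growth following 48 h exposure of cells in 96-well plates to a single concentration of compound; below 10 was considered active.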 Values without a mark were called inactive.

The first assay relates to SK-MEL-2 melanoma. Briefly: NCI-60 one-dose screen, 48 h (100 = growth as untreated, 0 = no growth, -100 = all killed). Conditions: 10 µM unless noted.
As for `COC(=O)C(Sc1ccc(Cl)cc1)C1SC(=S)N(Cc2ccccc2)C1=O` (stereo unspecified), the growth is 96.3%.

On to `COc1cc(-c2nn(-c3cccc(NC(=O)c4ccc(Cl)c(C(F)(F)F)c4)c3)cc2-c2ccncc2)ccc1Cl`, for which the growth is 18.9%.

Regarding `COc1ccc(OC)c(C2OC(c3ccc4ccccc4c3O)=NN2C(C)=O)c1` (stereo unspecified), the growth was 60.7%.

In the case of `CC1(C)C(=O)/C(=C\c2ccc(C(F)(F)F)cc2)C[C@]2(C)[C@H]3CC[C@@H]4[C@H]5[C@H](C(=O)/C=C/c6ccc(C(F)(F)F)cc6)CC[C@]5(CO)CC[C@@]4(C)[C@]3(C)CC[C@@H]12`, the growth is 105%.

The subject of another assay is EKVX NSCLC. The description is as above. Conditions: 10 µM unless noted.
As for `O=C(c1ccccc1)C1OC1c1ccc([N+](=O)[O-])cc1` (stereo unspecified), the growth is 89.2%.

As to `Nc1cccc(Cl)c1N`, the growth was 92%.

In the case of `CCN(CC)CCOc1ccc(Cl)c(C)c1`, the growth is 111%.

For the compound `CC(=O)Nc1scc[n+]1Cc1ccccc1`, the growth was 103%.

Consider `CCCCN(CCCC)C(=N)c1ccnc2ccccc12`, for which the growth is 104%.

`O=C(Oc1ccccc1[N+](=O)[O-])C1CCCN1C(=O)OCc1ccccc1` (stereo unspecified): the growth is 96.7%.

As to `CCN(CC)c1ccc(CNc2ccnc3ccccc23)cc1`, the growth is 45.3%.

As to `CC1=C(C#N)C(=O)NC(C)C1` (stereo unspecified), the growth was 105%.

As to `CC1CCC(C)N(C)C1` (stereo unspecified), the growth was 112%.

For the compound `COC(=O)c1cccc2c1N(C)c1c(cccc1C(=O)OC)CC2`, the growth was 112%.

Regarding `CN(C)c1cccc2c(S(=O)(=O)/N=C(\N)Nc3nc4ccccc4s3)cccc12`, the growth is 71.3%.

With `Nc1cc2c(cc1C(=O)c1cccc(F)c1)OCCO2`, the growth was 92.5%.
